Reference: PubChem BioAssay AID1159580 (chemical genetic matrix, 2015)
Several values for one entry are separate records, joined by “and”; a condition that tells them apart may be missing. Equal entries are not always repeated. Out of some 5,500 compounds screened, about 2,000 (36%) were called active. Not shown: some 18% with an inconclusive outcome. Rule as the data show it: active = normalized growth mostly below about 0.91 (no sharp cut-off); inconclusive = no clear call, values can overlap the other calls; inactive = mostly above about 0.92. The list shows a part of the results.

Assay: chemical genetic growth profiling, strain panel (AID 1159580);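 also: tested at 20 µM; growth read once vehicle control cultures reached saturation at 30 °C; 1 = growth at the plate median or of vehicle wells; lower values mean less growth of the strain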
Settings: growth OD

Measured: normalized growth

CCCCC1C(=O)N(c2ccccc2)N(c2ccccc2)C1=O
inactive: S. cerevisiae deletion strains, locus YJR075W, strain HOC1, active compounds read low 1 | S. cerevisiae deletion strains, locus YKL009W, strain mrt4, active compounds read low 0.98 | S. cerevisiae deletion strains, locus YKL068W, active compounds read low 0.963 | S. cerevisiae deletion strains, locus YKL085W, strain MDH1 (second series), active compounds read low 0.959 | S. cerevisiae deletion strains, locus YKL085W, strain MDH1, active compounds read low 0.959 | S. cerevisiae deletion strains, locus YKL160W, strain elf1, active compounds read low 1.01 | S. cerevisiae deletion strains, locus YKL190W, strain CNB1, active compounds read low 0.972 | S. cerevisiae deletion strains, locus YKR001C, strain vps1, active compounds read low 0.994 | S. cerevisiae deletion strains, locus YKR026C, strain gcn3, active compounds read low 0.988 | S. cerevisiae deletion strains, locus YKR091W, strain srl3, active compounds read low 0.986 | S. cerevisiae deletion strains, locus YLL001W, strain dnm1, active compounds read low 0.992 | S. cerevisiae deletion strains, locus YLL026W, active compounds read low 0.99 | S. cerevisiae deletion strains, locus YLL041C, strain sdh2, active compounds read low 0.985 | S. cerevisiae deletion strains, locus YLR027C, strain aat2, active compounds read low 0.987 | S. cerevisiae deletion strains, locus YLR039C, strain RIC1, active compounds read low 0.895 | S. cerevisiae deletion strains, locus YLR058C, strain SHM2, active compounds read low 0.987 | S. cerevisiae deletion strains, locus YLR102C, strain apc9, active compounds read low 0.983 | S. cerevisiae deletion strains, locus YLR113W, strain HOG1, active compounds read low 0.899 | S. cerevisiae deletion strains, locus YLR221C, strain rsa3, active compounds read low 1.02 | S. cerevisiae deletion strains, locus YLR258W, strain gsy2, active compounds read low 0.993 | S. cerevisiae deletion strains, locus YLR262C, strain YPT6 (second series), active compounds read low 0.93 | S. cerevisiae deletion strains, locus YLR262C, strain YPT6, active compounds read low 0.893 | S. cerevisiae deletion strains, locus YLR268W, strain sec22, active compounds read low 1.06 | S. cerevisiae deletion strains, locus YLR320W, strain mms22, active compounds read low 1.02 | S. cerevisiae deletion strains, locus YLR330W, strain CHS5, active compounds read low 0.984 | S. cerevisiae deletion strains, locus YLR342W, strain FKS1 (second series), active compounds read low 0.994 | S. cerevisiae deletion strains, locus YLR342W, strain FKS1, active compounds read low 0.978 | S. cerevisiae deletion strains, locus YLR357W, strain rsc2, active compounds read low 1.04 | S. cerevisiae deletion strains, locus YLR370C, strain arc18, active compounds read low 0.973 | S. cerevisiae deletion strains, locus YLR371W, strain rom2, active compounds read low 1 | S. cerevisiae deletion strains, locus YLR384C, strain iki3, active compounds read low 0.996 | S. cerevisiae deletion strains, locus YLR418C, strain cdc73, active compounds read low 0.995 | S. cerevisiae deletion strains, locus YML016C, strain PPZ1, active compounds read low 0.98 | S. cerevisiae deletion strains, locus YML032C, strain rad52, active compounds read low 1.02 | S. cerevisiae deletion strains, locus YML120C, strain ndi1, active compounds read low 0.999 | S. cerevisiae deletion strains, locus YML124C, strain tub3, active compounds read low 0.982 | S. cerevisiae deletion strains, locus YMR058W, strain fet3, active compounds read low 0.993 | S. cerevisiae deletion strains, locus YMR078C, strain ctf18, active compounds read low 0.988 | S. cerevisiae deletion strains, locus YMR125W, strain sto1, active compounds read low 0.989 | S. cerevisiae deletion strains, locus YMR129W, active compounds read low 0.986 | S. cerevisiae deletion strains, locus YMR205C, strain PFK2, active compounds read low 0.989 | S. cerevisiae deletion strains, locus YMR223W, strain ubp8, active compounds read low 0.967 | S. cerevisiae deletion strains, locus YMR231W, strain pep5, active compounds read low 0.996 | S. cerevisiae deletion strains, locus YMR263W, strain SAP30, active compounds read low 0.997 | S. cerevisiae deletion strains, locus YMR307W, strain GAS1, active compounds read low 0.971 | S. cerevisiae deletion strains, locus YNL067W, strain RPL9B, active compounds read low 1.02 | S. cerevisiae deletion strains, locus YNL071W, strain lat1, active compounds read low 0.994 | S. cerevisiae deletion strains, locus YNL128W, strain TEP1, active compounds read low 0.99 | S. cerevisiae deletion strains, locus YNL153C, strain GIM3, active compounds read low 1.04 and 1 | S. cerevisiae deletion strains, locus YNL175C, strain NOP13, active compounds read low 0.971 | S. cerevisiae deletion strains, locus YNL183C, strain NPR1, active compounds read low 0.946 | S. cerevisiae deletion strains, locus YNL197C, strain WHI3, active compounds read low 0.976 | S. cerevisiae deletion strains, locus YNL209W, strain ssb2, active compounds read low 1 | S. cerevisiae deletion strains, locus YNL224C, strain SQS1, active compounds read low 0.972 | S. cerevisiae deletion strains, locus YNL233W, strain BNI4, active compounds read low 1.04 | S. cerevisiae deletion strains, locus YNL248C, strain rpa49, active compounds read low 1.03 | S. cerevisiae deletion strains, locus YNL250W, strain rad50, active compounds read low 0.972 | S. cerevisiae deletion strains, locus YNL271C, strain bni1, active compounds read low 0.979 | S. cerevisiae deletion strains, locus YNL298W, strain CLA4, active compounds read low 0.998 | S. cerevisiae deletion strains, locus YNL307C, strain MCK1, active compounds read low 1.01 | S. cerevisiae deletion strains, locus YNL322C, strain KRE1 (second series), active compounds read low 0.982 | S. cerevisiae deletion strains, locus YNL322C, strain KRE1, active compounds read low 0.973 | S. cerevisiae deletion strains, locus YNR049C, strain mso1, active compounds read low 0.985 | S. cerevisiae deletion strains, locus YNR052C, strain pop2, active compounds read low 0.999 | S. cerevisiae deletion strains, locus YOL006C, strain TOP1, active compounds read low 1.05 | S. cerevisiae deletion strains, locus YOL012C, strain htz1 0.887 | S. cerevisiae deletion strains, locus YOL147C, strain pex11, active compounds read low 0.993 | S. cerevisiae deletion strains, locus YOR001W, strain rrp6, active compounds read low 0.99 | S. cerevisiae deletion strains, locus YOR061W, strain CKA2, active compounds read low 0.977 | S. cerevisiae deletion strains, locus YOR069W, strain VPS5, active compounds read low 0.984 | S. cerevisiae deletion strains, locus YOR070C, strain gyp1, active compounds read low 0.999 | S. cerevisiae deletion strains, locus YOR080W, strain dia2, active compounds read low 0.987 | S. cerevisiae deletion strains, locus YOR083W, strain WHI5 (second series), active compounds read low 0.994 | S. cerevisiae deletion strains, locus YOR083W, strain WHI5, active compounds read low 1.02 | S. cerevisiae deletion strains, locus YOR106W, strain vam3, active compounds read low 1.03 | S. cerevisiae deletion strains, locus YOR136W, strain idh2, active compounds read low 0.982 | S. cerevisiae deletion strains, locus YOR144C, strain elg1, active compounds read low 0.985 | S. cerevisiae deletion strains, locus YOR184W, strain ser1, active compounds read low 1 | S. cerevisiae deletion strains, locus YOR231W, strain MKK1, active compounds read low 0.933 | S. cerevisiae deletion strains, locus YOR265W, strain rbl2, active compounds read low 0.988 | S. cerevisiae deletion strains, locus YOR270C, strain vph1, active compounds read low 1.02 | S. cerevisiae deletion strains, locus YOR290C, strain snf2, active compounds read low 1.02 | S. cerevisiae deletion strains, locus YOR316C, strain cot1, active compounds read low 0.986 | S. cerevisiae deletion strains, locus YPL051W, strain arl3, active compounds read low 0.992 | S. cerevisiae deletion strains, locus YPL055C, strain LGE1, active compounds read low 1 and 0.997 | S. cerevisiae deletion strains, locus YPL078C, strain atp4, active compounds read low 1.02 | S. cerevisiae deletion strains, locus YPL106C, strain sse1, active compounds read low 1.01 | S. cerevisiae deletion strains, locus YPL240C, strain hsp82, active compounds read low 0.994 | S. cerevisiae deletion strains, locus YPL241C, strain CIN2, active compounds read low 0.981 and 1 | S. cerevisiae deletion strains, locus YPL256C, strain CLN2, active compounds read low 0.914 | S. cerevisiae deletion strains, locus YPR119W, strain clb2, active compounds read low 0.977 | S. cerevisiae deletion strains, locus YPR141C, strain kar3, active compounds read low 0.961 | S. cerevisiae deletion strains, locus YPR163C, strain tif3, active compounds read low 1 | S. cerevisiae deletion strains, locus YPR167C, strain met16, active compounds read low 0.993 | S. cerevisiae deletion strains, strain wtn01, active compounds read low 1.02 | S. cerevisiae strains, strain wild type, active compounds read low 0.984
